In the library only some 21% were active in any assay of this set; here they are far more common.
Gal4-VP16 FLuc: inhibits Gal4-VP16 luciferase reporter, ROR gamma counter-screen; 310,000 tested, 3.5% active; Drosophila S2 Gal4-VP16 UAS-luciferase, luminescence, 20 h; Potency, µM (series often up to 53.6 µM), without a hit: at the highest dose activity, negative = inhibition, actives largely listed as inhibitors; AID 2546;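 also: Gal4-VP16 expression switched on by copper sulfate through the metallothionein promoter; potency is read from the fitted curve at half-maximal effect; nearly all actives have a fitted effect of over 50% in size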
RORgamma inh: ROR gamma (mouse) transcription inhibition. P51450. Drosophila S2 Gal4-RORgamma UAS-luciferase reporter, 20 h. Potency, µM (titrated, usually from 53.6 µM), for inactives: at the top dose activity change, negative = inhibition, hits mostly inhibitors. 310,000 tested, 5.4% active. AID 2551; also: potency is read from the fitted curve at half-maximal effect; nearly all actives have a fitted effect of over 60% in size
Target sequence (P51450 whole entry, looked up, the tested form may be a part): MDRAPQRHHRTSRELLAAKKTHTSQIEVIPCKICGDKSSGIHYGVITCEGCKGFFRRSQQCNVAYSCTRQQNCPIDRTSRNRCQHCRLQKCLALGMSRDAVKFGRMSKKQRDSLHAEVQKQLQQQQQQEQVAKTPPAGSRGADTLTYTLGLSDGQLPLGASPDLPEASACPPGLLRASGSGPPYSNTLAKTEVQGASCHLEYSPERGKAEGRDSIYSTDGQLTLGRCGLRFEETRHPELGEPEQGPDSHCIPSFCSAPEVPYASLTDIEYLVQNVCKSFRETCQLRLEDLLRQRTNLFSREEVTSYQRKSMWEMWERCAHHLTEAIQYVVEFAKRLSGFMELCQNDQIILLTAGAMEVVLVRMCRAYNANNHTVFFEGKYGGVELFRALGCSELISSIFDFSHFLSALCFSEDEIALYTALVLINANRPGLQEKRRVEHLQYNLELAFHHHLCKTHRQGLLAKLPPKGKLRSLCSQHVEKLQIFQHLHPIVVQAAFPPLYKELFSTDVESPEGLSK
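Luminescence from a UAS-regulated Photinus luciferase reporter in stably transfected Drosophila Schneider cells is measured; decreased signal marks ROR gamma inhibition. Fusion expression is induced by 700 uM copper sulfate for 20 hr.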
DT40 TDP1 no CPT: qHTS for Inhibitors of human tyrosyl-DNA phosphodiesterase 1 (TDP1): qHTS in cells in absence of CPT | DT40 Tdp1-/- hTDP1 cells, no CPT, ATP luminescence, 48 h | Potency, µM (doses to about 46.2 µM), for inactives: at the highest dose activity change, negative = growth inhibition, most hits filed as inhibitors | 420,000 tested, 15% active; also: potency is read from the fitted curve at half-maximal effect; nearly all actives have a fitted effect of over 55% in size
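Growth of hTDP1-complemented DT40 Tdp1-knockout cells is measured by ATP luminescence after at least 48 hr compound exposure at 37 °C, with DMSO substituting for the 20 nM CPT used in the parallel screen.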
IL1B secr inh: inhibitors of inflammasome signaling (IL-1 beta secretion). THP-1 LPS/ATP IL-1B secretion, AlphaLISA, 16 h; active compounds read low. activity change, % at 57.5 µM. 360,000 tested, 4.7% active. AID 743279; in the data active = activity change below about -50%; inconclusive = mostly about -30% to -49%
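Secreted IL-1B measured by AlphaLISA bead assay after 16 h compound exposure of THP-1 cells; compounds (final up to 57.5 uM) added 1 h before LPS (250 ng/mL) and ATP (1.25 mM) stimulation; lower signal means less secretion.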
TDP1 cell CPT: growth inhibition of DT40 Tdp1-/-;hTDP1 cells with camptothecin (screen for TDP1 inhibitors). 420,000 tested, 12% active. Potency, µM (highest dose often 46.2 µM), for the others: at the highest dose activity change, negative = growth inhibition, hits mostly inhibitors. chicken DT40 Tdp1-/-;hTDP1 cells + 20 nM CPT, ATP luminescence, 48 h; also: potency is read from the fitted curve at half-maximal effect; nearly all actives have a fitted effect of over 55% in size
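Cell growth measured by CellTiter-Glo luminescence after a minimum 48 h, 37 C compound exposure with 20 nM CPT in Tdp1-knockout DT40 cells stably expressing hTDP1, seeded 400/well; qHTS titration format.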
ELG1 repair inh: ELG1-dependent DNA repair inhibition; HEK293T ELG1-luciferase reporter, luminescence, 16 h; DNA damage induced by 5-fluorouridine; Potency, µM (doses to about 46.1 µM), inactives show at the highest dose activity change, negative = inhibition, hits mostly inhibitors; 330,000 tested, 2.3% active; AID 504467; also: potency is read from the fitted curve at half-maximal effect; nearly all actives have a fitted effect of over 55% in size
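Luminescence from the luciferase reporter, measured 30 min after ONE-Glo reagent at room temperature, was the read-out. Beforehand, 2,000 cells per well were exposed for 16 hr at 37 °C to 5-fluorouridine together with compound or vehicle.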
Numbers without * were called inactive; [ ] = remark or other dose. Unless noted, calls follow the shape of the dose curve; as a rule, active = well fitted curve in the direction sought with a large enough effect; inconclusive = small, poorly fitted or top-dose-only effect, or another doubt; inactive = no such curve, though single readings can be large; an effect the other way counts as inactive or inconclusive. % is scaled to controls: 0 for no effect and ±100 for the full control effect.

COc1cccc(-c2nc(S(=O)(=O)c3ccccc3)c(N3CCCCC3)o2)c1 was read as DT40 TDP1 no CPT 16.4µM* and TDP1 cell CPT inconclusive.
`CC(=O)Nc1cc(-c2cccc(F)c2)cn2c(-c3ccc(S(C)(=O)=O)cc3)cnc12` gave DT40 TDP1 no CPT 20.6µM*, IL1B secr inh -52.4* and TDP1 cell CPT inconclusive.
Screening C/C(=N\NC(=O)c1cc(C)nc2ccccc12)c1ccc([N+](=O)[O-])cc1 returned Gal4-VP16 FLuc -13.7%, RORgamma inh 5.9%, DT40 TDP1 no CPT -24.7%, IL1B secr inh 13.7, TDP1 cell CPT -25.4% and ELG1 repair inh inconclusive.
Screening COc1ccc(S(=O)(=O)N2CCN(c3ccc4nnc(-c5ccccc5)n4n3)CC2)cc1 returned Gal4-VP16 FLuc 1.9%, RORgamma inh -5.5%, DT40 TDP1 no CPT inconclusive, IL1B secr inh -0.3, TDP1 cell CPT 11.6µM* and ELG1 repair inh inconclusive.
Screening O=C(O)COc1ccccc1/C=N/NC(=O)c1ccncc1 returned Gal4-VP16 FLuc 2.2%, RORgamma inh -5.8%, DT40 TDP1 no CPT 0.6% and TDP1 cell CPT 6.9%.
Screening COCCCNC(=O)c1cc(-c2ccc(OC)cc2)nc2n[nH]c(-c3ccc(Cl)cc3)c12 returned DT40 TDP1 no CPT 4.5% and TDP1 cell CPT 8.7%.
For Fc1cccc(/C=N/Nc2nncc3ccccc23)c1 the results were Gal4-VP16 FLuc 10µM*, RORgamma inh 1.26µM*, DT40 TDP1 no CPT inconclusive, IL1B secr inh -5.9, TDP1 cell CPT inconclusive and ELG1 repair inh inconclusive.
`COc1ccc(/C=C/C(=O)OCC(=O)c2ccccc2F)cc1` gave DT40 TDP1 no CPT inconclusive, IL1B secr inh -12.8, TDP1 cell CPT -26.2% and ELG1 repair inh inconclusive.
CSc1ccc(CN2CCC(C)(Oc3ccc4ccccc4c3)C2)cc1 (stereo not given) was read as DT40 TDP1 no CPT inconclusive, IL1B secr inh 16.4 and TDP1 cell CPT inconclusive.
O=S(=O)(N=C1C=CC(=NS(=O)(=O)c2ccccc2)c2ccccc21)c1ccccc1 was read as DT40 TDP1 no CPT 6.51µM*, IL1B secr inh 0.0 and TDP1 cell CPT 7.31µM*.
`CN(Cc1ccccc1)C1CCN(Cc2ccccc2[N+](=O)[O-])CC1` gave Gal4-VP16 FLuc 0.2%, RORgamma inh 1.3%[1.91 µM], DT40 TDP1 no CPT -24.4%, IL1B secr inh -17.4, TDP1 cell CPT 12.3% and ELG1 repair inh -9.7%.
Screening CCOC(=O)c1c(-c2ccccc2)csc1NC(=O)c1nc(SCC)ncc1Cl returned DT40 TDP1 no CPT inconclusive and TDP1 cell CPT -9.5%.
For CN1/C(=C\C=N\NC(=O)c2ccccc2Br)C(C)(C)c2ccccc21 the results were Gal4-VP16 FLuc 1.26µM*, RORgamma inh 0.794µM*, DT40 TDP1 no CPT inconclusive, IL1B secr inh 9.6, TDP1 cell CPT -26.4% and ELG1 repair inh -25.4%.
`Cc1ccc(CN2CC[C@H]3C=CCc4cccc(c43)C2)cc1` gave DT40 TDP1 no CPT 20.6µM*, IL1B secr inh 18.7, TDP1 cell CPT inconclusive and ELG1 repair inh -9.9%.
For COc1ccc(/C=C/c2nc(C#N)c(N3CCCCC3)o2)cc1OC the results were DT40 TDP1 no CPT 16.4µM* and TDP1 cell CPT 23.1µM*.
`NC(Cc1ccc(C(F)(F)F)cc1)c1csc(Nc2nccc(C(F)(F)F)n2)n1` (stereo not given) gave DT40 TDP1 no CPT inconclusive, IL1B secr inh -28.8 and TDP1 cell CPT inconclusive.
For Cc1ccc(C(=O)NC(=S)Nc2ccc(CN3CCOCC3)cc2)cc1 the results were Gal4-VP16 FLuc inconclusive, RORgamma inh 14.1µM*, DT40 TDP1 no CPT inconclusive, IL1B secr inh -28.7, TDP1 cell CPT 20.6µM* and ELG1 repair inh 0.8%.
For COC(=O)c1[nH]c2cc(C)ccc2c1NC(=O)CN1CCCc2ccccc21 the results were Gal4-VP16 FLuc inconclusive, RORgamma inh 17.8%, DT40 TDP1 no CPT 25.9µM*, IL1B secr inh -26.5, TDP1 cell CPT inconclusive and ELG1 repair inh inconclusive.
Cc1noc(C)c1-c1cc(N(C)C)ncn1 was read as Gal4-VP16 FLuc 7.0%, RORgamma inh -7.2%, DT40 TDP1 no CPT 23.1µM* and TDP1 cell CPT inconclusive.
For CCOC(=O)c1ccc(COC(=O)c2ccc3c(c2)-c2ccccc2C3=O)cc1 the results were Gal4-VP16 FLuc -3.4%, RORgamma inh -0.4%, DT40 TDP1 no CPT inconclusive, IL1B secr inh 41.7, TDP1 cell CPT -9.9% and ELG1 repair inh -1.0%.
CCOc1ccc(NS(=O)(=O)c2ccc(OCC)c3ncccc23)cc1 was read as Gal4-VP16 FLuc inconclusive, RORgamma inh inconclusive, DT40 TDP1 no CPT 10µM*, IL1B secr inh 29.4, TDP1 cell CPT 11.2µM* and ELG1 repair inh inconclusive.
For CCCCCN(CCCCC)C(=O)[C@H](CCC(=O)O)NC(=O)[C@H](Cc1ccc(OP(=O)(O)O)cc1)NC(C)=O the results were Gal4-VP16 FLuc -1.3% and RORgamma inh 12.0%.
For O=C1c2ccccc2-c2nnc(-c3ccc(F)cc3)cc21 the results were Gal4-VP16 FLuc -6.5%, RORgamma inh 2.9%, DT40 TDP1 no CPT 9.2µM*, IL1B secr inh 12.7, TDP1 cell CPT inconclusive and ELG1 repair inh inconclusive.
For Nc1cccc[n+]1C(c1ccnc2ccccc12)[n+]1ccccc1N the results were DT40 TDP1 no CPT 1µM* and TDP1 cell CPT 1.12µM*.
Cc1cc(NC(=O)c2csc([C@@H]3O[C@H](CO)[C@H](O)[C@H](O)[C@H]3O)n2)n(C)n1 was read as DT40 TDP1 no CPT -2.1%, IL1B secr inh 24.6 and TDP1 cell CPT -17.4%.
`COC(=O)N[C@@H]1C[C@H]2[C@@H]3CC[C@H]4C[C@@H](OC)CC[C@]4(C)[C@H]3CC[C@@]12C` gave DT40 TDP1 no CPT 14.6µM*, IL1B secr inh 41.4, TDP1 cell CPT 13µM* and ELG1 repair inh 20.2%.

Compound activity from PubChem BioAssay.
